High-throughput results deposited in PubChem by National Center for Advancing Translational Sciences (NCATS).
Shown are actives, neighbours in structure and some others; about 11% of the full set was active somewhere.
BAZ2B inh: BAZ2B (human) inhibition; Q9UIF8; AlphaScreen BAZ2B-H3K14Ac peptide displacement; Potency, µM (doses to about 114 µM), for the others: at the top dose activity change, negative = inhibition, hits mostly inhibitors; hit rate 4.4% among 360,000; AID 504333; note: % is set by controls: 0 for no effect and ±100 for the full control effect; nearly all actives have a fitted effect of over 60% in size
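Protein-peptide AlphaScreen: BAZ2B 50 nM, b-H3K14Ac 50 nM, 1x PBS pH 7.4 + 0.01% Tween-20. Preincubation 30 min RT; cpd 30 min RT (top 110 uM); beads 20 min RT, light-protected.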
VDR inh: inhibitors of human vitamin D receptor | hit rate 0.93% among 400,000 | VDR-SRC2-3 peptide fluorescence polarization, 2 h | Potency, µM, for the others: max response, negative = inhibition, most hits filed as inhibitors | P11473; note: % is set by controls: 0 for no effect and ±100 for the full control effect
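Inhibition of the VDR/SRC2-3 peptide interaction is quantified by fluorescence polarization. Compounds (23 nl, pintool) incubate with the reagents for 2 hours at ambient room temperature.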
HP1b binding inh: inhibitors of HP1-beta chromodomain binding to methylated histone tails; AlphaScreen HP1-beta / biotin-H3K9me3 peptide binding; Potency, µM (top dose mostly 114 µM), for inactives: at the highest dose activity change, negative = inhibition, hits mostly inhibitors; hit rate 0.56% among 390,000; AID 540317; note: nearly all actives have a fitted effect of over 70% in size
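AlphaScreen: HP1-beta (50 nM) preformed 30 min with biotin-H3(1-18)K9me3 peptide (50 nM) in PBS pH 7.4, 0.01% Tween-20. Compound added for 30 min at RT, then streptavidin donor/nickel chelate acceptor beads (10 ug/mL) for 30 min.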
PLK1 PBD inh: PLK1 (human) polo-box domain binding inhibition; Potency, µM, for inactives: max response, negative = inhibition, actives largely listed as inhibitors; Plk1 PBD binding of FITC phosphopeptide, fluorescence polarization; P53350; hit rate 2.8% among 360,000; note: series mostly up to about 57 µM; % is set by controls: 0 for no effect and ±100 for the full control effect; nearly all actives have a fitted effect of over 65% in size
JMJD2A Tudor: JMJD2A Tudor domain (human) inhibition | O75164 | AlphaScreen JMJD2A-Tudor / H3K4me3 peptide binding | Potency, µM (titrated, usually from 114 µM), inactives show top-dose activity change, negative = inhibition, most hits filed as inhibitors | hit rate 4.4% among 390,000 | AID 504339; note: % is set by controls: 0 for no effect and ±100 for the full control effect; nearly all actives have a fitted effect of over 50% in size
Target sequence (O75164 whole entry, looked up, the tested form may be a part): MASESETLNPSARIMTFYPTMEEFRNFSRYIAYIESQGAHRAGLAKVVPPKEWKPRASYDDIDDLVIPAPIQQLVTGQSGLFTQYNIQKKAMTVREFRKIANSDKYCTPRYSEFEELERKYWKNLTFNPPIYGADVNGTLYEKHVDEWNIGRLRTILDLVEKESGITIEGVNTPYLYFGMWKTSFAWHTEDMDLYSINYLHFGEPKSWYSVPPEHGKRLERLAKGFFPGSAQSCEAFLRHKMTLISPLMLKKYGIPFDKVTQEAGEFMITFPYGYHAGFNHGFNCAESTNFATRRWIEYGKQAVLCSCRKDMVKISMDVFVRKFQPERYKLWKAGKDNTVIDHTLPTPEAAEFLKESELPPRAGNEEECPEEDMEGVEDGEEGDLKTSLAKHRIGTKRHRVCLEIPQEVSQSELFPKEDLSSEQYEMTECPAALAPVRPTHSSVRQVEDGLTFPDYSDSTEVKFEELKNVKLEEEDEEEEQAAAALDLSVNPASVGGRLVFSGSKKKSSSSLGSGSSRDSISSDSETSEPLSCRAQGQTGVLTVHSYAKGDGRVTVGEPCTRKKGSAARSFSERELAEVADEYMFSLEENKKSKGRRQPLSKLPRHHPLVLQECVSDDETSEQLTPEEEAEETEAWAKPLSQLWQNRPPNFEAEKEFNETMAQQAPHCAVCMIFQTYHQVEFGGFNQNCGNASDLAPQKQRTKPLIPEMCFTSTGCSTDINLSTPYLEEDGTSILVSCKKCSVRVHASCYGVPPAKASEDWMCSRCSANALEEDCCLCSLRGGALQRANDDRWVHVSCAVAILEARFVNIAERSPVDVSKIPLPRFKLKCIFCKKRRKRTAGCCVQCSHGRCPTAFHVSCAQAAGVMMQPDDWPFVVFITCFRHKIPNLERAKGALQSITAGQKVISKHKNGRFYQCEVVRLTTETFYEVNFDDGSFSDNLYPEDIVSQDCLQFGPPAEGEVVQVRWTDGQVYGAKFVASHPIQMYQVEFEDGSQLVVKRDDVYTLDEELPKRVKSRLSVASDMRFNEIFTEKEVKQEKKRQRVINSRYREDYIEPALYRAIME
G9a inh: G9a (human) methyltransferase inhibition. Potency, µM (doses to about 102 µM), for inactives: at the highest dose activity, negative = inhibition, hits mostly inhibitors. Q96KQ7. hit rate 8.8% among 350,000. G9a H3K9 monomethylation, AlphaScreen, 2 h; note: % is set by controls: 0 for no effect and ±100 for the full control effect; nearly all actives have a fitted effect of over 75% in size
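Signal arises when biotinylated H3K9 peptide, once monomethylated, bridges streptavidin donor and antibody-captured acceptor beads. Enzyme at 20 nM was preincubated 15 min with test compounds; peptide 500 nM and SAM 20 uM then reacted for 2 h.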
Starred values were filed as active, the others as inactive; ? = inconclusive; nt = no result shown; ! = not active in a repeat; [ ] = remark or other dose. Calls come from the whole dose curve; as a rule, active = well fitted curve in the direction sought with a large enough effect; inconclusive = small, poorly fitted or top-dose-only effect, or another doubt; inactive = no such curve, though single readings can be large; an effect the other way counts as inactive or inconclusive. Potency is the fitted concentration of half-maximal effect.

SMILES | BAZ2B inh | VDR inh | HP1b binding inh | PLK1 PBD inh | JMJD2A Tudor | G9a inh
Cc1ccc(-c2nc3ccccn3c2NCc2ccc3c(c2)OCO3)cc1 | ? | 3% | ? | -4% | 100µM* | ?
Cc1ccccc1C1=Nn2c(nnc2-c2ccco2)SC1 | -24% | -2% | 30% | -3% | -25% | 28µM*
c1ccc(-c2cn(C[C@H]3CC[C@@H]([C@@H]4CC[C@H](Cn5cc(-c6ccccc6)nn5)O4)O3)nn2)cc1 | -3% | -8% | 70% | -12% | -20% | 17%
O=C(NNC(=O)c1ccccc1F)c1ccc2nc[nH]c2c1 | ? | 17% | 33% | 5% | -14% | 15%
COc1ccc(CN=Cc2c(C(=O)O)[nH]c3ccccc23)cc1 | 4% | -5% | 42% | -4% | -4% | -31%
COc1cc2cc(C(c3nnnn3C3CCCC3)N3CCc4ccccc43)c(=O)[nH]c2cc1OC (stereo not drawn) | -11% | -6% | 26% | -11% | -11% | 45µM*
COc1ccc(CN(C(=O)/C=C/c2ccco2)C2CCS(=O)(=O)C2)cc1 (stereo not drawn) | 50µM* | 6% | 3% | -21% | ? | 50µM*
COc1ccc(CNC(=O)c2ccc(CS(=O)(=O)c3ccc(Br)cc3)o2)cc1 | -10% | -20% | 40% | -9% | -3% | 7%
O=C(Nc1ccc(S(=O)(=O)N2CCOCC2)cc1)c1ccc(Cl)c([N+](=O)[O-])c1 | nt | -17% | -9% | 27µM* | ? | nt
CC(C)CN(C(=O)c1cc2ccccc2o1)c1c(N)n(CC(C)C)c(=O)[nH]c1=O | 9% | -7% | 25% | 2% | 0% | 50µM*
COc1ccc(C(=S)N2CCOCC2)cc1OS(=O)(=O)c1ccccc1[N+](=O)[O-] | -13% | 16% | ? | ? | -29% | 3.2µM*
COC(=O)C1=C[C@@H](C(=O)OC)[C@@H]2C3=C(C(=O)C2(C)C)[C@H](C)n2c(=O)n(C)c(=O)n2[C@@H]3C1 | nt | ? | 38% | nt | -4% | nt
COc1ccc(NC(=O)COC(=O)CC2CCCC2)cc1Cl | 13% | 14% | 59% | -2% | 15% | -3%[12.7 µM]
COc1ccc(C2c3c(ncn(Cc4ccco4)c3=N)Oc3ccc4ccccc4c32)cc1 (stereo not drawn) | ? | -7% | ? | 3% | ? | ?
O=S(=O)(NCCc1ccccc1)c1ccc(Cl)nc1 | 12% | 7% | 36% | 3% | 8% | 20%[59 µM]
CCn1c(SCC(=O)Nc2ccc(N(C)C)cc2)nnc1C1CC1 | -20% | -19% | 13% | 0% | -9% | 40µM*
C#CCOCCOCCOCCNc1nc(N2CCN(C(=O)C([C@@H](C)CC)n3cc(C(N)CO)nn3)CC2)nc(N2CCN(C(=O)[C@H](CCC(=O)O)n3cc(C(N)Cc4ccc(O)cc4)nn3)CC2)n1 (stereo partly drawn) | 40µM* | nt | nt | nt | nt | -30%[12.7 µM]
O=C(Nc1cccc(OC(F)(F)F)c1)[C@@H]1O[C@H](CO)[C@H](O)[C@H](O)[C@H]1O | nt | nt | nt | -5% | nt | nt
O=C(Cc1ccc(F)cc1)Nc1cccc(-c2nc3cccnc3s2)c1 | -2% | 13% | 15% | nt | -17% | -36%[59 µM]
CC(C)C1Cc2c(sc(NC(=S)NC(=O)c3ccccc3)c2C#N)CO1 (stereo not drawn) | 11% | -23% | 52% | 24µM* | -18% | -25%[59 µM]
Cc1cc(C)n2nc(CC(=O)NCc3ccc(F)cc3)nc2n1 | 13% | -26% | 9% | 27µM* | 71µM* | ?
CC(=O)N1CC23C=CC(CC2CC12CCCCCC2)O3 (stereo not drawn) | -25% | ? | -20% | 8.4µM* | -16%[11.4 µM] | -1%[59 µM]
COCCNC(=O)CSc1nc2scc(-c3ccccc3)c2c(=O)[nH]1 | -23% | -25% | 14% | -23% | -10% | 50µM*
CC(CNC(=O)[C@@H](Cc1ccccc1)NC(=O)CC[C@H]1O[C@@H](n2ccc(=O)[nH]c2=O)[C@H](O)[C@@H]1O)c1ccccc1 (stereo partly drawn) | nt | nt | nt | -5% | nt | nt
CC(C)(C)c1ccccc1OCCOCCNCc1ccccc1 | 79µM* | -12% | ? | -7% | 22µM* | 14µM*
CCc1ccc(CSc2nc(-c3ccccc3OC)nc3c2Cc2c(CO)cnc(C)c2O3)cc1 | -29% | 2% | 32% | nt | -11% | -22%[59 µM]
Cc1cc(NS(=O)(=O)c2ccc(NC(=O)c3cc(-c4ccccc4Cl)nc4ccccc34)cc2)no1 | -25% | 7% | 19% | 67µM* | -31% | ?
COc1ccc(N2CCN(C(=O)Cc3coc4ccc(C)cc34)CC2)cc1 | 40µM* | 0% | ? | nt | ? | 16µM*
